Results published in the supplement of paper PMC12494721.
Where a name gives a salt, the structure may show the parent alone.

Columns and labels:
Conditions in all cases: incubation time: 27 h, anaerobic, 37 °C;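 for the amine columns active = adjusted P below 0.05 in both replicates with a change the same way and a mean fold change under 0.8 or over 1.25; inactive = the rest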
[1] = tested on: Clostridium sporogenes DSM 1664; experiment: growth (OD595) fold change vs plate DMSO controls (fold change (ratio)); higher = more growth
Summary of the method: (§1)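 Anaerobic mGAM cultures in 96-well plates were grown for 27 h at 37 °C, and absorbance was then read at 595 nm. After blank and compound background correction with 20 µM compound solutions in water, a calibration factor of 5 gave OD. Growth is the fold change relative to the median of each plate's DMSO controls. Values are means of 2 biological replicates, with fold changes above 1.5 set to NA.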

[2] = tested on: Escherichia coli IAI1; experiment: as above
Summary of the method: as §1

[3] = tested on: Klebsiella aerogenes DSM 30053; experiment: as above
Summary of the method: as §1

[4] = tested on: Ruminococcus gnavus DSM 108212; experiment: as above
Summary of the method: as §1

[5] = tested on: Klebsiella aerogenes DSM 30053; experiment: fold change of Histamine concentration vs plate DMSO controls (fold change (ratio)); higher = more amine produced, active = hit call of the paper (significant change in both replicates, either direction)
Summary of the method: (§2)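 Extracts of whole anaerobic mGAM cultures were analysed for amines by LC–triple-quadrupole MS with dynamic MRM and external calibration curves, with drift corrected within batch. Four gut strains were grown at 37 °C for 27 h in 80 µL wells with compounds at 20 µM final, sweeteners at 50 µM final. Each value expresses fold change over plate DMSO controls. The average of 2 biological replicates is shown.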

[6] = tested on: Clostridium sporogenes DSM 1664; experiment: fold change of Tryptamine concentration vs plate DMSO controls (fold change (ratio)); higher = more amine produced, active = hit call of the paper (significant change in both replicates, either direction)
Summary of the method: as §2

[7] = tested on: Ruminococcus gnavus DSM 108212; experiment: as above
Summary of the method: as §2

[8] = tested on: Escherichia coli IAI1; experiment: fold change of Putrescine concentration vs plate DMSO controls (fold change (ratio)); higher = more amine produced, active = hit call of the paper (significant change in both replicates, either direction)
Summary of the method: as §2

[9] = tested on: Klebsiella aerogenes DSM 30053; experiment: as above
Summary of the method: as §2

[10] = tested on: Escherichia coli IAI1; experiment: fold change of Cadaverine concentration vs plate DMSO controls (fold change (ratio)); higher = more amine produced, active = hit call of the paper (significant change in both replicates, either direction)
Summary of the method: as §2

[11] = tested on: Klebsiella aerogenes DSM 30053; experiment: as above
Summary of the method: as §2

[12] = tested on: Ruminococcus gnavus DSM 108212; experiment: fold change of 2-Phenylethylamine concentration vs plate DMSO controls (fold change (ratio)); higher = more amine produced, active = hit call of the paper (significant change in both replicates, either direction)
Summary of the method: as §2

| Compound | growth [1] | growth [2] | growth [3] | growth [4] | fold change of Histamine concentration [5] | fold change of Tryptamine concentration [6] | fold change of Tryptamine concentration [7] | fold change of Putrescine concentration [8] | fold change of Putrescine concentration [9] | fold change of Cadaverine concentration [10] | fold change of Cadaverine concentration [11] | fold change of 2-Phenylethylamine concentration [12] |
| --- | --- | --- | --- | --- | --- | --- | --- | --- | --- | --- | --- | --- |
| NC[C@H]1O[C@H](O[C@H]2[C@H](O)[C@@H](O[C@H]3O[C@H](CO)[C@@H](O)[C@H](N)[C@H]3O)[C@H](N)C[C@@H]2N)[C@H](N)[C@@H](O)[C@@H]1O [Kanamycin B] (20 µM) | 1.05 | 0.89 | 0.765 | 0.976 | 0.723 (active) | 0.998 (inactive) | 0.923 (inactive) | 0.882 (inactive) | 1 (inactive) | 1.08 (inactive) | 0.978 (inactive) | 0.945 (inactive) |
| Oc1c(Cl)cc(Cl)cc1Sc1cc(Cl)cc(Cl)c1O [Bithionol] (20 µM) | 0 | 0.881 | 1.01 | 0.0806 | 1.05 (inactive) | 0.0165 (active) | 0.101 (active) | 1.26 (active) | 1.02 (inactive) | 1.51 (active) | 1.01 (inactive) | 0.0838 (active) |
| CC(=O)S[C@@H]1CC2=CC(=O)CC[C@]2(C)[C@H]2CC[C@@]3(C)[C@@H](CC[C@@]34CCC(=O)O4)[C@H]12 [Spironolactone] (20 µM) | 1.1 | 0.915 | 0.916 | 0.833 | 1 (inactive) | 1.03 (inactive) | 1.06 (inactive) | 1.02 (inactive) | 1.01 (inactive) | 1.02 (inactive) | 1 (inactive) | 1.01 (inactive) |
| COCC(=O)O[C@]1(CCN(C)CCCc2nc3ccccc3[nH]2)CCc2cc(F)ccc2[C@@H]1C(C)C [Mibefradil hydrochloride] (20 µM) | 1.05 | 0.996 | 1 | 0.967 | 0.954 (inactive) | 0.999 (inactive) | 0.925 (inactive) | 1.02 (inactive) | 1.01 (inactive) | 1.02 (inactive) | 1 (inactive) | 0.908 (inactive) |
| CC1(C)[C@@H](OC(=O)CCC(=O)O)CC[C@]2(C)[C@H]3C(=O)C=C4[C@@H]5C[C@@](C)(C(=O)O)CC[C@]5(C)CC[C@@]4(C)[C@]3(C)CC[C@@H]12 [Carbenoxolone disodium salt] (20 µM) | 1.06 | 0.984 | 0.977 | 0.91 | 1.03 (inactive) | 0.925 (inactive) | 1.04 (inactive) | 1.04 (inactive) | 1.02 (inactive) | 0.999 (inactive) | 0.993 (inactive) | 1.07 (inactive) |
| N#C/C(=C1/SCC(c2ccccc2Cl)S1)n1ccnc1 (configuration not stated) [Lanoconazole] (20 µM) | 0.991 | 0.983 | 1 | 1.1 | 0.945 (inactive) | 0.98 (inactive) | 0.982 (inactive) | 1.04 (inactive) | 1.01 (inactive) | 1.01 (inactive) | 1 (inactive) | 0.949 (inactive) |
| COc1cc(NS(=O)(=O)c2ccc(N)cc2)nc(OC)n1 [Sulfadimethoxine] (20 µM) | 0.79 | 0.992 | 1.1 | 1.01 | 0.891 (inactive) | 1.05 (inactive) | 1.29 (active) | 0.887 (inactive) | 0.946 (inactive) | 0.888 (inactive) | 1.03 (inactive) | 1.53 (active) |
| CCOC(=O)O[C@]1(C(=O)COC(=O)CC)CC[C@H]2[C@@H]3CCC4=CC(=O)C=C[C@]4(C)[C@H]3[C@@H](O)C[C@@]21C [Prednicarbate] (20 µM) | 1.04 | 1.09 | 1.01 | 0.865 | 1.02 (inactive) | 0.97 (inactive) | 1.2 (inactive) | 0.941 (inactive) | 1.03 (inactive) | 1.01 (inactive) | 1.12 (inactive) | 1.41 (inactive) |
| C=C1C[C@@]23CC[C@H]4[C@@](C)(CCC[C@@]4(C)C(=O)O[C@@H]4O[C@H](CO)[C@@H](O)[C@H](O)[C@H]4O)[C@@H]2CC[C@]1(O[C@@H]1O[C@H](CO)[C@@H](O)[C@H](O)[C@H]1O)C3 [Rubusoside] (50 µM) | 1.1 | 1 | 0.969 | 1.01 | 1.01 (inactive) | 1 (inactive) | 0.989 (inactive) | 1.05 (inactive) | 1.01 (inactive) | 1.02 (inactive) | 0.991 (inactive) | 0.981 (inactive) |
| CC(CN1c2ccccc2Sc2ccccc21)N(C)C (configuration not stated) [Promethazine hydrochloride] (20 µM) | 0.924 | 0.819 | 1.04 | 0.948 | 0.964 (inactive) | 0.997 (inactive) | 1.01 (inactive) | 0.858 (inactive) | 0.972 (inactive) | 1.05 (inactive) | 1.02 (inactive) | 1.06 (inactive) |
| O=C(Cn1c(=O)sc2ccc(Cl)cc21)N1CCN(CCO)CC1 [Tiaramide Hydrochloride] (20 µM) | 0.912 | 1 | 1 | 0.982 | 1.01 (inactive) | 1.08 (inactive) | 1.07 (inactive) | 0.959 (inactive) | 0.993 (inactive) | 0.963 (inactive) | 0.991 (inactive) | 1.13 (inactive) |
